Laboratory results published in PubChem BioAssay AID720517 (National Center for Advancing Translational Sciences (NCATS), 2013).
Results filed as inconclusive are left out. Where a call stands in place of a potency, no number is given. Active and inactive are the calls of the source. The call rests on the fitted dose curve; in most records, active means well fitted activation curve with a large enough effect; inconclusive means small, poorly fitted or top-dose-only effect; inactive means flat fitted curve, though single readings scatter.

assay: qHTS for Inhibitors of Cell Surface uPA Generation: FP59 Counterscreen for Cherry-picked Compounds; conditions: FP59 anthrax toxin cytotoxicity counterscreen, cells; series mostly up to 115 µM
Potency means the concentration at half of the fitted maximal effect.

Row | Structure (SMILES) | Potency
1 | COc1ccc(NC(=O)c2nn(C)c3c2CS(=O)(=O)c2ccccc2-3)cc1 | inactive
2 | O=C(CNS(=O)(=O)c1ccc(F)cc1)Nc1ccccc1 | inactive
3 | CN(C)c1cccc(C(=O)N(C)C2CCCN(Cc3ccccc3F)C2)c1 (centres undefined) | 52.1 µM (active)
4 | Oc1c(N=NC(=S)Nc2ccccc2F)c2ccccc2n1Cc1ccccc1Cl | inactive
5 | Cc1ccc(S(=O)(=O)Nc2nc(C)cc(N/N=C/c3ccc(O)cc3)n2)cc1 | inactive
6 | Cc1cnc(C(=O)OCC(=O)Nc2ccc3c(c2)OCCO3)cn1 | inactive
7 | O=C(/C=C/c1cccc(Oc2ccccc2)c1)N1CCOCC1 | inactive
8 | CN(C)CCNC(=O)Nc1ccc([N+](=O)[O-])cc1 | inactive
9 | COc1ccc(Cc2nnc(NC(=O)Nc3ccc(F)cc3)s2)cc1 | inactive
10 | COC(=O)/C(C#N)=C/c1c(N2CCN(c3ccccc3)CC2)nc2c(C)cccn2c1=O | inactive
11 | CC1=NN(C(N)=S)C(=O)C1N=Nc1ccccc1C(=O)O (centres undefined) | inactive
12 | CCSC1=NCCN1S(=O)(=O)c1ccc(Cl)cc1 | inactive
13 | COc1ccc(C(=O)NCCCN2CCOCC2)cc1 | inactive
14 | CC(C)N1CCc2c(sc(NC(=O)CCc3ccccc3)c2C(N)=O)C1 | inactive
15 | O=C(NCc1ccc(F)cc1)c1cc(S(=O)(=O)N2CCCCC2)ccc1N1CCOCC1 | inactive
16 | CCc1cc(CC)c(/C=N/NC(N)=O)c(CC)c1 | inactive
17 | CCN(CC)c1ccc(C=NCCc2ccc(S(N)(=O)=O)cc2)cc1 | inactive
18 | CC1(C(=O)OCC(=O)Nc2ccc(Cl)cn2)CC1(Cl)Cl (centres undefined) | inactive
19 | O=C(COC(=O)C1CC2C=CC1C2)NCc1ccccc1Cl (centres undefined) | inactive
20 | CC(C)C(NC(=O)Cc1ccccc1)C(=O)N1CCN(c2cccc(Cl)c2)CC1 (centres undefined) | inactive

Row | Structure (SMILES) | Potency
21 | COC(=O)COc1cc2ccccc2cc1C(=O)Nc1ccccc1 | inactive
22 | CCCCn1c(N)c(N(CCC(C)C)C(=O)c2sc3nc4n(c(=O)c3c2C)CCC4)c(=O)[nH]c1=O | inactive
23 | COc1cccc(CN(C)C(=O)c2cc(S(=O)(=O)N3CCCC3)ccc2C)c1OC | inactive
24 | COc1ccccc1CN1CC(C(=O)NCc2cccc(C)n2)CCC1=O (centres undefined) | inactive
25 | CC1(CC(=O)N/N=C/c2cc(Br)c(O)cc2O)OCCO1 | inactive
26 | Cc1ccccc1C(=O)NCC(=O)Nc1ccc(C)c(S(=O)(=O)N2CCCCCC2)c1 | inactive
27 | Cc1ccn(CCC(=O)N2CCc3ccccc32)n1 | inactive
28 | CCCCn1c(C2CCCCC2)nc2cc3[nH]c(=O)c(C(C)C)nc3cc21 | inactive
29 | Cc1cc(C)cc(NC(=O)COC(=O)CCn2c(C)csc2=O)c1 | inactive
30 | O=C(COc1ccccc1F)NCC(c1ccc(F)cc1)N1CCOCC1 (centres undefined) | inactive
31 | C/C(=N\NC(=S)NC(C)C)c1ccc(Cl)s1 | inactive
32 | CCOc1ncccc1C(=O)NCc1ccccc1Cl | inactive
33 | O=C(NC1CCCCC1)C(c1ccco1)N(C(=O)c1csnn1)c1cccc(Cl)c1 (centres undefined) | inactive
34 | Cn1cnc([N+](=O)[O-])c1Sc1ccc(Br)cc1 | inactive
35 | CCCN1CCN(CC(=O)Nc2nncs2)CC1 | inactive
36 | O=C(c1cccc(F)c1)N1CCN(Cc2cccc(Br)c2)CC1 | inactive
37 | COc1cc(CN2CCN(c3ncccn3)CC2)cc(OC)c1 | inactive
38 | Cc1ccc(C)c(N2N=C(C(=O)N(CC(C)C)c3c(N)n(Cc4ccccc4)c(=O)[nH]c3=O)CCC2=O)c1 | inactive
39 | Cc1ccc(NC(=O)CSc2nncn2N)cc1C | inactive
